GSH fluor = compound fluoresces at 488/530 nm on GSH beads. GSH beads flow cytometry, compound fluorescence 488/530 nm; active compounds read high. fluorescence (KMESF) at 10 µM. AID 1776. 190,000 tested, 0.25% active; in the data active means fluorescence above about 89;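 further: glutathione beads carrying GST-tagged Bcl family fusion proteins plus one bare bead set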
RGS8-Gao reg = human RGS8-Galphao interaction regulation. multiplexed bead flow cytometry, RGS8-Galphao binding; actives lie on both sides. 220,000 tested, 0.34% active. response (percent of control binding), % at 10 µM; in the data active means response below about 60% or above about 140%; inactive means in between;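 further: Galphao activated as the GDP aluminium fluoride complex binding bead-coupled RGS8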
Target sequence (P09471 whole entry, looked up): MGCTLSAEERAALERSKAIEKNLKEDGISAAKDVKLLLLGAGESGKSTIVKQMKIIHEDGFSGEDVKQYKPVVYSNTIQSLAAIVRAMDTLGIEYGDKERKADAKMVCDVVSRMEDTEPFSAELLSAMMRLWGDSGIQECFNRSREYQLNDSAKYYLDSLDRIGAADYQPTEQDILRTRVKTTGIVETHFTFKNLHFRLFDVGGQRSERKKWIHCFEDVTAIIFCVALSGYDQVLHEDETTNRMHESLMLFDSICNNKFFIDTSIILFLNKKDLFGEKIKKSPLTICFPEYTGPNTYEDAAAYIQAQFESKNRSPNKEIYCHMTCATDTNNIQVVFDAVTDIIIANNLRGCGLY
RGS7-Gao = regulators of human RGS7-Galphao interaction. P09471. Multiplexed bead flow cytometry, RGS7-Galphao binding; actives lie on both sides. binding response (% of control), % at 10 µM. 220,000 tested, 0.35% active. AID 1439; in the data active means binding response below about 49% or above about 150%; inconclusive means no clear call, values can overlap the other calls; inactive means in between;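 further: fluorescent Galphao held in activated GDP-AlF4 state binding bead-coupled RGS7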
RGS16-Gao HTS = regulators of human RGS16-Galphao interaction. O15492+P09471. bead-based flow cytometry RGS16-Galphao binding, fluorescence; actives lie on both sides. binding response (% of control), % at 10 µM. 220,000 tested, 0.38% active;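 further: Galphao activated by GDP with aluminum fluoride before binding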
Avidin fluor = avidin bead compound fluorescence profile. fluorescence (KMESF) at 10 µM. AID 1775. Avidin beads, compound fluorescence 488/530 nm, flow cytometry; active compounds read high. 220,000 tested, 0.38% active; in the data active means fluorescence above about 47
RGS4-Gao reg = human RGS4-Galphao interaction regulation; Multiplexed bead flow cytometry, RGS4-Galphao binding; actives lie on both sides; binding response (% of control), % at 10 µM; 220,000 tested, 0.33% active; in the data active means binding response below about 49% or above about 150%; inactive means in between;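 further: fluorescent Galphao activated with aluminum fluoride binding bead-coupled RGS4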
RGS4-Gao HTS = RGS4-Galphao interaction regulator (human); shares compounds with RGS16-Gao HTS; multiplexed bead flow cytometry, RGS–Galpha-o binding; RGS4–Galpha-o binding response, % at 10 µM; 1,600 tested, 99% active; AID 1504;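 further: fluorescently labeled Galpha-o bound to GDP with aluminium fluoride binding biotinylated RGS beads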
Target sequence (P09471 whole entry, looked up): as above
Target sequence (P49798 whole entry, looked up): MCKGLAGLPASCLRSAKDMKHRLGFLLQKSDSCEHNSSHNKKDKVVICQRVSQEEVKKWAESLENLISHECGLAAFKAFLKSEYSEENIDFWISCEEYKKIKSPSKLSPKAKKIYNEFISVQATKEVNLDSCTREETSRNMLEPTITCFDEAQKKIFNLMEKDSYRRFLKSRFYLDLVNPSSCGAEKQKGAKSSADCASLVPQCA
Biotin-avidin = counter-screen: compounds disrupting biotin binding to avidin beads. shares compounds with RGS16-Gao HTS. streptavidin beads, fluorescein-biotin binding, flow cytometry. inhibition, % at 10 µM. 1,700 tested, under 10 active;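 active means inhibition above 50%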;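 further: median green fluorescence of gated singlet beads compared with DMSO control wells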
RGS8-Gao single = confirmation of regulators of human RGS8-Galphao interaction; AID 1836; shares compounds with RGS16-Gao HTS; 1,700 tested, 3% active; bead-based flow cytometry RGS8-Galphao binding, fluorescence; actives lie on both sides; binding response (% of control), % at 10 µM; in the data active means binding response below about 72% or above about 130%; inactive means in between;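 further: Galphao activated as GDP AlF4 complex before binding bead RGS8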
RGS7-Gao single = confirmation of regulators of human RGS7-Galphao interaction; shares compounds with RGS16-Gao HTS; AID 1837; response (percent of control binding), % at 10 µM; 1,700 tested, 7.8% active; bead-based flow cytometry RGS7-Galphao binding; actives lie on both sides; in the data active means response below about 75% or above about 130%; inactive means in between;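 further: fluorescent Galphao activated with GDP and aluminum fluoride binding bead-coupled RGS7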
RGS16-Gao conf = confirmation of regulators of human RGS16-Galphao interaction; shares compounds with RGS16-Gao HTS; bead-based flow cytometry, RGS16-Galphao binding; actives lie on both sides; response (% of control binding), % at 10 µM; 1,700 tested, 4% active; in the data active means response below about 74% or above about 130%; inactive means in between;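 further: Galphao activated as the GDP aluminium fluoride complex binding bead-coupled RGS16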
RGS4-Gao confirm = confirmation of regulators of human RGS4-Galphao interaction. shares compounds with RGS16-Gao HTS. RGS4-Galphao binding, multiplexed bead flow cytometry; actives lie on both sides. binding response (% of control), % at 10 µM. 1,700 tested, 4% active; in the data active means binding response below about 74% or above about 130%; inactive means in between
RGS19-Gao single = confirmation of regulators of human RGS19-Galphao interaction | shares compounds with RGS16-Gao HTS | bead-based flow cytometry RGS19-Galphao binding; actives lie on both sides | response (percent of control binding), % at 10 µM | 1,700 tested, 5% active; in the data active means response below about 50% or above about 160%; inactive means in between
Of the large screens only hits and unclear results are named; the others gave an inactive call (follow-up assays come after a bar, where shown); [ ] = another dose, or the depositor's remark. A selection: hits, their analogues and other compounds. The true share with any hit is near 1.2%. Unless noted, how the calls were made is not given here.

Clc1ccccc1Nc1c2c(nc3ncnn13)CCC2	none
CNC(=O)COc1ccc(C=O)cc1OC	RGS16-Gao HTS 11 | RGS4-Gao HTS 91 | Biotin-avidin inactive | RGS8-Gao single inactive | RGS7-Gao single inactive | RGS16-Gao conf inactive | RGS4-Gao confirm inactive | RGS19-Gao single inactive
Cc1ccc(S(=O)(=O)NCc2ccc(C(=O)NCc3cccnc3)cc2)cc1	none
CCN(CC)C(C)C#CCC(c1ccccc1)c1ccccc1 (stereo unspecified)	RGS7-Gao inconclusive (no result: GSH fluor)
CCC1CCC(c2nnc(-c3ccc(Br)cc3)o2)CC1 (stereo unspecified)	RGS16-Gao HTS 13 | RGS4-Gao HTS 89 | Biotin-avidin inactive | RGS8-Gao single inactive | RGS7-Gao single inactive | RGS16-Gao conf inactive | RGS4-Gao confirm inactive | RGS19-Gao single inactive
CCc1cc2c(=O)[nH]c(Cc3ccc(OC)cc3)nc2s1	RGS16-Gao HTS 16.1 | RGS4-Gao HTS 88.5 | Biotin-avidin inactive | RGS8-Gao single inactive | RGS7-Gao single inactive | RGS16-Gao conf inactive | RGS4-Gao confirm inactive | RGS19-Gao single inactive
C/C=C\C(=O)Nc1cccc(C2=NOC3(C2)C[C@H](C(N)=O)N(C(=O)[C@H]2CCC(=O)N2)C3)c1 (stereo partly specified)	RGS7-Gao inconclusive (no result: GSH fluor)
O=C(c1ccncc1)N1N=C(C2CCCCC2)CC1(O)C(F)(F)F (stereo unspecified)	RGS4-Gao reg 47 | Biotin-avidin inactive | RGS8-Gao single inactive | RGS7-Gao single 72 | RGS16-Gao conf inactive | RGS4-Gao confirm inactive | RGS19-Gao single inactive
COCCCNC(=O)CSc1ccc(Cl)cc1	none
CCNC(=S)N(Cc1ccco1)Cc1cc2cc(OCC)ccc2[nH]c1=O	none
CCCCCNC(=O)c1cc(S(=O)(=O)N2CCCC2)ccc1F	RGS16-Gao HTS 22 | RGS4-Gao HTS 84 | Biotin-avidin inactive | RGS8-Gao single inactive | RGS7-Gao single inactive | RGS16-Gao conf inactive | RGS4-Gao confirm inactive | RGS19-Gao single inactive
NS(=O)(=O)c1ccc(CCNC(=O)C2CCC(Cn3c(=S)[nH]c4ccccc4c3=O)CC2)cc1 (stereo unspecified)	RGS8-Gao reg 13, RGS7-Gao 17, RGS16-Gao HTS 11, RGS4-Gao reg 22 | Biotin-avidin inactive | RGS8-Gao single inactive | RGS7-Gao single inactive | RGS16-Gao conf inactive | RGS4-Gao confirm inactive | RGS19-Gao single inactive
COc1cccc(OC)c1C(=O)NC(=S)Nc1ccc2oc(=O)ccc2c1	none
Cc1ccc(C2CC(c3ccccc3)=NN2C(=S)Nc2ccccc2)o1 (stereo unspecified)	RGS8-Gao reg 11, RGS7-Gao -7.6, RGS16-Gao HTS -20, RGS4-Gao reg -31 | Biotin-avidin inactive | RGS8-Gao single inactive | RGS7-Gao single inactive | RGS16-Gao conf inactive | RGS4-Gao confirm inactive | RGS19-Gao single inactive
Cc1ccc2c(C(=O)CNc3nncs3)c(C)[nH]c2c1	RGS7-Gao inconclusive (no result: GSH fluor)
CCC1(CC)C(=O)NC(=O)NC1=NCCc1ccc(O)cc1	Avidin fluor 75
CCCCCCC(=O)Nc1nnc(CC)s1	none
CC1CCC2(CC1)NC(=O)N(Cc1cc(=O)n3ccsc3n1)C2=O (stereo unspecified)	RGS7-Gao inconclusive (no result: GSH fluor)
O=C(NCCc1c[nH]c2ccccc12)c1ccc(-n2cnnn2)cc1	Avidin fluor 67
CC1CCCCC1NS(=O)(=O)c1ccc(S(=O)(=O)NCc2ccncc2)cc1 (stereo unspecified)	none
O=c1[nH]c(C2CCCN(S(=O)(=O)c3ccc(F)cc3)C2)nc2c1nnn2Cc1ccccc1 (stereo unspecified)	none
O=C(COc1ccccc1[N+](=O)[O-])Nc1ccc(Br)cc1	RGS7-Gao inconclusive (no result: GSH fluor)
Cc1ccc(C)c(S(=O)(=O)Nc2ccccc2C(=O)Nc2cc(C)on2)c1	none
COC(=O)CSc1cc(C(=O)c2nccn2C)c2ccccc2n1	GSH fluor 271
COc1cc(C2/C(=C(/O)c3ccc(OCC(C)C)cc3)C(=O)C(=O)N2CCN(C)C)ccc1O (stereo unspecified)	GSH fluor 262
Cc1ccc(S(=O)(=O)NC(=O)NCc2ccccc2)cc1	none
S=C(Nc1ccccc1Cl)N1CCN(Cc2ccccc2)CC1	none
O=C(Nc1ccccc1)N1CCCN(c2ccc(C(F)(F)F)cc2[N+](=O)[O-])CC1	RGS8-Gao reg 41, RGS7-Gao inconclusive, RGS16-Gao HTS 21, RGS4-Gao reg 23 (no result: GSH fluor) | Biotin-avidin inactive | RGS8-Gao single inactive | RGS7-Gao single inactive | RGS16-Gao conf inactive | RGS4-Gao confirm inactive | RGS19-Gao single inactive
